Assay in all cases: NCI-60 one-dose screen, 48 h (100 = growth as untreated, 0 = no growth, -100 = all killed)
What all share (details): 10 µM unless noted

Test [1] deals with NCI-H23 lung.
Test [2] has as its system NCI-H226 lung.
For test [3], the system named is NCI-H322M lung.
The test system of test [4] is HOP-62 NSCLC.
Test [5] has as its system NCI-H460 lung.
In test [6] the test system is HOP-92 NSCLC.
Test [7] relates to NCI-H522 lung.
For test [8], the system named is A549/ATCC NSCLC.
For test [9], the system named is 786-0 renal.
Test [10] relates to COLO 205 colon.
Test [11] concerns DU-145 prostate.
For test [12], the system named is K-562 leukemia.
For test [13], the system named is MALME-3M melanoma.
The subject of test [14] is MDA-MB-231 breast.
Test [15] concerns RXF 393 renal.
The subject of test [16] is SF-268 CNS.
The subject of test [17] is SF-295 CNS.
In test [18] the test system is SF-539 CNS.
In test [19] the test system is M14 melanoma.
Test [20] deals with UACC-257 melanoma.

Molecules are shown by their SMILES. The panel holds about 83,000 compounds, 20% with a hit somewhere; the sample as a whole holds those more often.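 96-well plates, one dose, 48 hours. Percent growth reported; active if below 10.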 Unmarked numbers belong to inactive results. Activity calls are given as the source filed them.

As for `COC(=O)[C@]12CC[C@@H](C)[C@H](C)[C@@H]1C1=CC[C@@H]3[C@@]4(C)C(C=O)=C[C@@](C)(COC(=O)c5ccco5)[C@@H]4[C@H](O)C[C@@]3(C)[C@]1(C)CC2`, the growth in test [1] was -13.5% (active); in test [2], -41.5% (active); in [3], 33.1%; in test [4] it was -7.36% (active); in [5] it was -59.6% (active); in [6], -54.7% (active). Moreover, the growth was -47.9% (active) in test [7]; 7.92% (active) in test [8]; -22.9% (active) in [9]; -78.6% (active) in test [10]; -74.3% (active) in [11]; 2.92% (active) in test [12]. Also, the growth in test [13] is -63.6% (active); in test [14] it was -47.4% (active); in test [15], -63% (active); in test [16], 2.92% (active); in [17], -76.2% (active); in [18] it was -62.6% (active). For the same compound, the growth in test [19] was -23.3% (active).
Turning to `COc1cc(C2CC(c3ccc4c(c3)OCO4)=NN2C(C)=O)cc(OC)c1OC` (stereo not drawn), the growth was 44.3% in test [1]; 52.4% in [2]; -12.9% (active) in [3]; 35.5% in [4]; 10.7% in test [5]; 74.6% in [6]. Also, the growth in test [7] is -29.8% (active); in test [8], 36%; in test [9], 42.1%; in [10], -12.8% (active); in test [11], 13.7%; in [12] it was 18.2%. For the same compound, the growth was 23.3% in test [13]; 61.3% in test [14]; 7.22% (active) in test [15]; 52.7% in [16]; -7.31% (active) in [17]; 66.5% in [20]. For the same compound, the growth in test [19] was 29.3%.
Take `O=C1/C(=C/c2ccc(Cl)cc2)CN(Cc2cn(CCNc3ccnc4cc(Cl)ccc34)nn2)C/C1=C\c1ccc(Cl)cc1`: the growth in test [1] is -71.3% (active); in test [2], -70.6% (active); in [3] it was -87% (active); in test [4], -100% (active); in [5], -78.6% (active); in test [6], -75% (active). Besides, the growth was -99.4% (active) in [7]; -85.1% (active) in test [8]; -88.7% (active) in [9]; -100% (active) in [10]; -97.3% (active) in [11]; -34.5% (active) in test [12]. In addition, the growth in test [13] is -69.5% (active); in test [14], -43.2% (active); in [15], -94.5% (active); in [16] it was -78% (active); in test [18] it was -97% (active); in test [20] it was -92.1% (active). In addition, the growth in test [19] is -70.5% (active).
With `COc1cc(-c2nn(-c3cccc(NC(=O)c4ccc(Cl)c(C(F)(F)F)c4)c3)cc2-c2ccncc2)ccc1Cl`, the growth in [1] was 58.9%; in test [2], 56.3%; in test [3], 84.9%; in [4] it was 53%; in [5], 25.3%; in test [6], 22.5%. Further, the growth is 1.5% (active) in test [7]; 23.3% in [8]; 59.5% in test [9]; 69.4% in [10]; 65.4% in [11]; 8.65% (active) in [12]. For the same compound, the growth was 16.8% in [13]; 25.8% in [14]; -0.403% (active) in [15]; 46.7% in [16]; 33% in test [18]; 23.5% in [20]. Also, in test [19], the growth is 26.2%.
As to `S=C1CC(=S)NC(=S)N1`, the growth in test [1] was 103%; in test [2], 103%; in [3], 124%; in test [4] it was 104%; in test [5], 102%; in [6], 102%. Moreover, the growth is 101% in test [7]; 111% in test [8]; 106% in [9]; 100% in [10]; 108% in test [11]; 119% in [12]. The growth in test [13] was 121%; in test [14], 106%; in test [15], 107%; in test [16], 102%; in test [17], 116%; in test [20], 105%. In addition, the growth in test [19] was 103%.
On to `O=[N+]([O-])c1cc(Cl)c2[nH]c3c(Cl)cc([N+](=O)[O-])cc3c2c1`, for which the growth in [1] is 9.08% (active); in test [2], -0.747% (active); in test [3], -0.868% (active); in test [4], 15.3%; in test [5], -15.8% (active); in [6], -14.3% (active). Also, the growth in test [7] is -44% (active); in test [8] it was -42% (active); in test [9], 8.87% (active); in test [10], -73.6% (active); in test [11] it was 22.9%; in [12], 3.44% (active). Besides, the growth in test [13] was -16.5% (active); in [14], -30.3% (active); in test [15], 12.4%; in [16], 12.9%; in test [17], -35.5% (active); in test [18] it was 23.8%. For the same compound, the growth in test [20] is -52.2% (active); in [19], 16.3%.
Consider `CN1CCN(CCCOc2ccc3nc(Nc4ccc(Cl)c(C(F)(F)F)c4)ccc3c2)CC1`, for which the growth in [1] was 67.3%; in test [2], 88.9%; in test [3], 53.6%; in test [4], 57.8%; in [5] it was 44.4%; in test [6] it was 43%. In addition, the growth is 90.2% in test [7]; 55.3% in test [8]; 68.6% in test [9]; -40.7% (active) in test [10]; 54.1% in test [11]; -28.2% (active) in test [12]. Moreover, the growth in test [13] is 55.9%; in test [14], -12.9% (active); in test [15], 58.8%; in test [16], 59.7%; in [17], 56%; in [18], 47%. Also, the growth in test [19] is -11.6% (active).
With `CCCCCCCCCCCCCCCCNC(=O)OC(C)C`, the growth in test [1] was 54.1%; in test [2] it was 69.1%; in [3], -20.9% (active); in [4] it was 40.5%; in [5], 2.2% (active); in [6] it was 53%. Besides, the growth was -54.3% (active) in test [7]; 10.3% in test [8]; 83.9% in [9]; -29.6% (active) in test [10]; -23.3% (active) in test [11]; 8% (active) in test [12]. Moreover, the growth was 81.2% in [13]; 23.8% in [14]; 80.1% in test [15]; 64.9% in test [16]; 20.8% in test [17]; 95.8% in [20]. Also, the growth in [19] is 35.7%.

Source of the values: PubChem BioAssay (NCI).
